Data on one compound can be found in ChEMBL document CHEMBL1961873, “Compounds: GSK PKIS; Assays: Nanosyn kinase panel” (2012).

A word on the inhibition: it is the relative decrease from the control value, in per cent.

Test [1] addresses Sphingosine kinase 1 (Homo sapiens) (UniProt Q9NYA1). Particulars: at 1 µM.
The target in test [2] is T1, Sphingosine kinase 2 (Homo sapiens) (UniProt Q9NRA0).
T1 sequence (whole entry): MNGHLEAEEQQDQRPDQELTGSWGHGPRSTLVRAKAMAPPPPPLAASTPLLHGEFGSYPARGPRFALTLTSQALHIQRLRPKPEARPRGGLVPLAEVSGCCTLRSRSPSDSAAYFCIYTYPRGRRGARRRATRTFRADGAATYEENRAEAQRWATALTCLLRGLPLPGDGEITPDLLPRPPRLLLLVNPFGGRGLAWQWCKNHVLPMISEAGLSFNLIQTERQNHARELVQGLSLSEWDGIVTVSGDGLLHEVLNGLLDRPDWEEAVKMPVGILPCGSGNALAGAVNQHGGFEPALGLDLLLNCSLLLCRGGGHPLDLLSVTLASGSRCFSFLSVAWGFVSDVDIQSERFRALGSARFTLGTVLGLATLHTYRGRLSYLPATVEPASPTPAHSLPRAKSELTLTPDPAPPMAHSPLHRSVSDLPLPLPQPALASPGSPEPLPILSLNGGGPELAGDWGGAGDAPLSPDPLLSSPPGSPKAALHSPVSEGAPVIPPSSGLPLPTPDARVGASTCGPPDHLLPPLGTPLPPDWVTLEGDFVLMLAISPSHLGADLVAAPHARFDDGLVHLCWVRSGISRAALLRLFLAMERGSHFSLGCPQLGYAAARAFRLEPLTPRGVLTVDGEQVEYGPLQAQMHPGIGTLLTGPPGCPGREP
The note with it: at 0.1 µM.

Test [3] has as its target T1, Sphingosine kinase 2 (Homo sapiens). Particulars: at 1 µM.
For test [4], the target named is Casein kinase II subunit alpha (Homo sapiens) (UniProt P68400). Particulars: at 0.1 µM.
The target is the same in test [5]. Particulars: at 1 µM.
The target in test [6] is T2, Inhibitor of nuclear factor kappa-B kinase subunit alpha (Homo sapiens) (UniProt O15111).
T2 sequence (whole entry): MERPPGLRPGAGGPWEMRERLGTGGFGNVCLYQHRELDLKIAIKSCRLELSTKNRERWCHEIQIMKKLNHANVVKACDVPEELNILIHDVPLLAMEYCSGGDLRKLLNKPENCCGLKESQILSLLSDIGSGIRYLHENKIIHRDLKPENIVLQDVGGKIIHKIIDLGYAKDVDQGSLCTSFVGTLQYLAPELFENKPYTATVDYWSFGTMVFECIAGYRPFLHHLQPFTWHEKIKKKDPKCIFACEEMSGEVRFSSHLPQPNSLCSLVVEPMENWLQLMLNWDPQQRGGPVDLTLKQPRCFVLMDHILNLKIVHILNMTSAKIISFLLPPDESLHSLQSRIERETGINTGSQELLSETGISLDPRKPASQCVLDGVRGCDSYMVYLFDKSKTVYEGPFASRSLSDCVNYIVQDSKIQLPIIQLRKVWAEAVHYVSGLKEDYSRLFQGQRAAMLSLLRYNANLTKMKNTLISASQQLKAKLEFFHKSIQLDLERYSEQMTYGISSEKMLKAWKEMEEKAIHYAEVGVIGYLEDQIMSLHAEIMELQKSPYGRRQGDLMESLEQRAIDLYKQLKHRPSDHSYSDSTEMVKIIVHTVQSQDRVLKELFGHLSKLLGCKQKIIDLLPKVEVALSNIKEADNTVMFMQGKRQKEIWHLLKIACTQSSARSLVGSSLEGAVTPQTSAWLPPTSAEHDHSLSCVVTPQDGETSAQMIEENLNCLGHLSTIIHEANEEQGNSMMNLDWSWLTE
The note with it: at 0.1 µM.

Test [7] concerns the target T2, Inhibitor of nuclear factor kappa-B kinase subunit alpha (Homo sapiens). Particulars: at 1 µM.
Test [8] has as its target T3, Inhibitor of nuclear factor kappa-B kinase subunit beta (Homo sapiens) (UniProt O14920).
T3 sequence (whole entry): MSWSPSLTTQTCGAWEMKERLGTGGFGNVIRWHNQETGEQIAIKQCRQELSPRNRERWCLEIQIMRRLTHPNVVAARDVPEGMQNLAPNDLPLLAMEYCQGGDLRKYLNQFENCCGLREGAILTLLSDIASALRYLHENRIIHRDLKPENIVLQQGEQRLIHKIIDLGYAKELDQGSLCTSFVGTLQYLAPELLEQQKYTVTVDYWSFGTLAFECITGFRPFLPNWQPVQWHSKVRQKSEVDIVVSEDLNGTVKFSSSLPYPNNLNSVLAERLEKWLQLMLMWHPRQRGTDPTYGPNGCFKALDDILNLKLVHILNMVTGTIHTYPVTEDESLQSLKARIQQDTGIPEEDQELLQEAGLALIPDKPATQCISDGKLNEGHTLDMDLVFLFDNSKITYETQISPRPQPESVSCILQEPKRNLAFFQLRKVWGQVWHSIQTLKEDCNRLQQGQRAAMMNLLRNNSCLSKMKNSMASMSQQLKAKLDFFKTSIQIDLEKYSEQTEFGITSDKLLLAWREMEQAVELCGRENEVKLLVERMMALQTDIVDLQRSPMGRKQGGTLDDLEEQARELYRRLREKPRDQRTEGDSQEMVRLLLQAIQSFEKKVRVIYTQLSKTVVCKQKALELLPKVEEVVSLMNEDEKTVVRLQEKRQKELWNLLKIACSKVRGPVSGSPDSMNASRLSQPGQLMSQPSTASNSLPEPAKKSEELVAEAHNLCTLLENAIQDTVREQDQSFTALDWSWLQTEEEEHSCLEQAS
The note with it: at 0.1 µM.

The target in test [9] is T3, Inhibitor of nuclear factor kappa-B kinase subunit beta (Homo sapiens). The note with it: at 1 µM.
Test [10] deals with T4, Inhibitor of nuclear factor kappa-B kinase subunit epsilon (Homo sapiens) (UniProt Q14164).
T4 sequence (whole entry): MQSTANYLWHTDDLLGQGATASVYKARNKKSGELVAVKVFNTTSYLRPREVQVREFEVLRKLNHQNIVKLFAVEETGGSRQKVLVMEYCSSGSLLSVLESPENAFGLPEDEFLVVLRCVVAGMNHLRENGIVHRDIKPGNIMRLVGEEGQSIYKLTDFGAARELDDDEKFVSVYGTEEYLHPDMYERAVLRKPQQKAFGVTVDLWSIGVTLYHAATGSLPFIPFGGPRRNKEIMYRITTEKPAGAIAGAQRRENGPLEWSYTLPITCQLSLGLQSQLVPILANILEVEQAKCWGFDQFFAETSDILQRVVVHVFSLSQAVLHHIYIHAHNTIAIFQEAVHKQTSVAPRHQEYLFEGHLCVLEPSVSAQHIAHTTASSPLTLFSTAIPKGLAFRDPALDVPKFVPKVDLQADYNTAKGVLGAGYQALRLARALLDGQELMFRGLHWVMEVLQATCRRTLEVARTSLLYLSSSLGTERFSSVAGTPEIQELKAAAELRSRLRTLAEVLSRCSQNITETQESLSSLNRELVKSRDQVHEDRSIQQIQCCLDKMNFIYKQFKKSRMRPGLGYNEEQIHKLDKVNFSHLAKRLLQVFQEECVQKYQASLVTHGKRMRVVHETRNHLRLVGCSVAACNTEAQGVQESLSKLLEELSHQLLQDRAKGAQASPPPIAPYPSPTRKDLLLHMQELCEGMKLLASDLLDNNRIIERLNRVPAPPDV
The note with it: at 0.1 µM.

For test [11], the target named is T5, Serine/threonine-protein kinase Nek1 (Homo sapiens) (UniProt Q96PY6).
T5 sequence (whole entry): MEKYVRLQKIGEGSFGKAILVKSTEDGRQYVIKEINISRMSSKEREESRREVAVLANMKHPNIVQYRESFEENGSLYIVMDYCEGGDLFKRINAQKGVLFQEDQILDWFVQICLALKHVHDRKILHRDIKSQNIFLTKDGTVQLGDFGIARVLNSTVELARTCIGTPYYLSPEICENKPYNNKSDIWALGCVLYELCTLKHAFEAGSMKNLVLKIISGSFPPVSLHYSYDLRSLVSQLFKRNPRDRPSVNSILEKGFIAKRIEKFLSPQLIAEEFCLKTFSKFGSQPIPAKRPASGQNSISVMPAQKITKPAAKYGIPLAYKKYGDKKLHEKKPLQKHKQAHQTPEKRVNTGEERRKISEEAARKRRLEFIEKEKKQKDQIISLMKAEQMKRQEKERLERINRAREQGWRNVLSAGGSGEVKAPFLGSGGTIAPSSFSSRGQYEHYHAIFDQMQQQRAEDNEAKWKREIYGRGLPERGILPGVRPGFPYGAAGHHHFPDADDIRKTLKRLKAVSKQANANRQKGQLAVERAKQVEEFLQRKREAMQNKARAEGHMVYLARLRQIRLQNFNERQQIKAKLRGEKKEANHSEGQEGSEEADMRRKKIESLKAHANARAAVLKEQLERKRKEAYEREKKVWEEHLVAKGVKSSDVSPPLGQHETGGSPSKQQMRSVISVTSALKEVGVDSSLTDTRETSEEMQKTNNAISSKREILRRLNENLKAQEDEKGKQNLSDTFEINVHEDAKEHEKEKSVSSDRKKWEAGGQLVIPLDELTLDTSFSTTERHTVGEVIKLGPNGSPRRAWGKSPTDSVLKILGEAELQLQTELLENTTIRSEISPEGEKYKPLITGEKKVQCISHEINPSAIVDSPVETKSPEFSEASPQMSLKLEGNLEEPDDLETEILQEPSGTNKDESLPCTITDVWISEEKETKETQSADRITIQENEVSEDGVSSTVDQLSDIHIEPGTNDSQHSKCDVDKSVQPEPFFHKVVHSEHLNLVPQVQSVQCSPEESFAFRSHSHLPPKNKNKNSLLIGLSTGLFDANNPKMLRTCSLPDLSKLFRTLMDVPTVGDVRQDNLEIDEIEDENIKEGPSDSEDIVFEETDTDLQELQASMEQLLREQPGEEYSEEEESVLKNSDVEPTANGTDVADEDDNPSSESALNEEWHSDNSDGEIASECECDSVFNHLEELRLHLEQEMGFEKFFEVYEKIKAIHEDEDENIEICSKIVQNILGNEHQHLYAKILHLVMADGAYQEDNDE
Particulars: at 0.1 µM.

Test [12] concerns the target T5, Serine/threonine-protein kinase Nek1 (Homo sapiens). The note with it: at 1 µM.
In test [13] the target is T6, Serine/threonine-protein kinase Nek2 (Homo sapiens) (UniProt P51955).
T6 sequence (whole entry): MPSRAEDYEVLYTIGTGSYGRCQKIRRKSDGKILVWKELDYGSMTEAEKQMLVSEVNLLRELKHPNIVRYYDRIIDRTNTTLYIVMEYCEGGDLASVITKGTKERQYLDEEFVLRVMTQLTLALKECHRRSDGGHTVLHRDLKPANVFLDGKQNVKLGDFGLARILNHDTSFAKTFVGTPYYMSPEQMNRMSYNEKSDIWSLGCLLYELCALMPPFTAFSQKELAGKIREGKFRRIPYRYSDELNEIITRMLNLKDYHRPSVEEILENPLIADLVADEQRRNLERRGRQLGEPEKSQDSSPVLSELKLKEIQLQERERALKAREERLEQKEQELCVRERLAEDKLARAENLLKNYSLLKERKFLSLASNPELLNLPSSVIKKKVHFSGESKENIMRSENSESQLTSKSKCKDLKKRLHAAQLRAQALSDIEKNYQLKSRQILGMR
Particulars: at 0.1 µM.

In test [14] the target is T6, Serine/threonine-protein kinase Nek2 (Homo sapiens). The note with it: at 1 µM.
Test [15] has as its target Serine/threonine-protein kinase Nek6 (Homo sapiens) (UniProt Q9HC98). Particulars: at 0.1 µM.
The target is the same in test [16]. Particulars: at 1 µM.
The target of test [17] is Serine/threonine-protein kinase Nek7 (Homo sapiens) (UniProt Q8TDX7). The note with it: at 0.1 µM.
For test [18] the target is unchanged. The note with it: at 1 µM.
The target in test [19] is T7, Serine/threonine-protein kinase Nek9 (Homo sapiens) (UniProt Q8TD19).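 Further: reported value is the mean percent inhibition of NEK9.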
T7 sequence (whole entry): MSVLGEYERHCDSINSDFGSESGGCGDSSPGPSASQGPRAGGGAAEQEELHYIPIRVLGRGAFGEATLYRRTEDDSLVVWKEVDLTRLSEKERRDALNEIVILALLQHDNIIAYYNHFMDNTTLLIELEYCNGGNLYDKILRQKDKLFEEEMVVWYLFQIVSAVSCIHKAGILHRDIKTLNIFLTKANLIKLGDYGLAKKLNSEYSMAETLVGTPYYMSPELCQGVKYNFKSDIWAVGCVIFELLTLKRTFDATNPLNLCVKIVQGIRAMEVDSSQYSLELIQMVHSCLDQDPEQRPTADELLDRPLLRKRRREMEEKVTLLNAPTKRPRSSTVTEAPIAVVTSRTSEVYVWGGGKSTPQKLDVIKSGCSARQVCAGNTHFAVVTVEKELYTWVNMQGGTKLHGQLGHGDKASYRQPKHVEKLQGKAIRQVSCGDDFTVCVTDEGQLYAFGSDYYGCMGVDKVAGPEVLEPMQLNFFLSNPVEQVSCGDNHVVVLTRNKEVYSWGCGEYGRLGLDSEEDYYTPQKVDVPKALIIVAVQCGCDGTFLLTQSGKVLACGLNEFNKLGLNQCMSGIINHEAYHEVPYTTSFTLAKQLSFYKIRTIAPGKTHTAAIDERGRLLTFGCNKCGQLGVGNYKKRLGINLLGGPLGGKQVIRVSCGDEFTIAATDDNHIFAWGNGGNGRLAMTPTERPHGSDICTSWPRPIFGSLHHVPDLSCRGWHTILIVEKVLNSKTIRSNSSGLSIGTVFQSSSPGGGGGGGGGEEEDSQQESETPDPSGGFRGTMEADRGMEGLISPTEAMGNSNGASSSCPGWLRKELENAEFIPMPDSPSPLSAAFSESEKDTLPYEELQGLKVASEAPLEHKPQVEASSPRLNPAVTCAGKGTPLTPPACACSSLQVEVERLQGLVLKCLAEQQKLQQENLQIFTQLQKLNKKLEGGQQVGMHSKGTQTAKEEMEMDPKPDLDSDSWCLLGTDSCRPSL
Particulars: at 0.1 µM.

Sequence of Casein kinase II subunit alpha (Homo sapiens) (P68400 whole entry, looked up): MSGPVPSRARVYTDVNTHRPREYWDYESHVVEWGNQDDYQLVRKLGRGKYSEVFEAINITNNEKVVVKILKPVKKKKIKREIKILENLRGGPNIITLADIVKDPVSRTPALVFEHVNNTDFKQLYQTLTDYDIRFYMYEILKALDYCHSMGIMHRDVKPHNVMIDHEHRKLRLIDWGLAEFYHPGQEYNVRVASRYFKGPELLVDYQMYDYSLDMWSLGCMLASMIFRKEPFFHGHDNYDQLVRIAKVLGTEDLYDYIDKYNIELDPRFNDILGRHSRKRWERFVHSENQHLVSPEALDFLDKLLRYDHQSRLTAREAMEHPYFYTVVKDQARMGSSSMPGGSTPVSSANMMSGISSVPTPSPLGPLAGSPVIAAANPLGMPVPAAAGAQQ
Sequence of Serine/threonine-protein kinase Nek6 (Homo sapiens) (Q9HC98 whole entry): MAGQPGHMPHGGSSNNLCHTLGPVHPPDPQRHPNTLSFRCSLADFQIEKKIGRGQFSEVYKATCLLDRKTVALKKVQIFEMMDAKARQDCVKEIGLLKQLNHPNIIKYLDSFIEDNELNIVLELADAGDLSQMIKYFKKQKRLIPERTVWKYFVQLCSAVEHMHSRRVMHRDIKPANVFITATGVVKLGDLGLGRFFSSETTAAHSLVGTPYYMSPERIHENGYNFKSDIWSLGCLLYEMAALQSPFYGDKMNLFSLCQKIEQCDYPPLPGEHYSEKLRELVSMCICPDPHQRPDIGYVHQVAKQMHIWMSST
Sequence of Serine/threonine-protein kinase Nek7 (Homo sapiens) (Q8TDX7 whole entry, looked up): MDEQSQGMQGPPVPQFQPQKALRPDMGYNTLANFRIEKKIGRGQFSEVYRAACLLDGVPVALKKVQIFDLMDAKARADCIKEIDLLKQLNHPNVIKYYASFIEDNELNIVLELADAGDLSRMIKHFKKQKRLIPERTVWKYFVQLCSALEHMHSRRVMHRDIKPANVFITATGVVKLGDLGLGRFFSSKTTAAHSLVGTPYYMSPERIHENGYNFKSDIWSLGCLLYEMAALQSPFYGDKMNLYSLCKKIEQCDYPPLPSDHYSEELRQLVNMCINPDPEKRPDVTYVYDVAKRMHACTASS
Sequence of Sphingosine kinase 1 (Homo sapiens) (Q9NYA1 whole entry): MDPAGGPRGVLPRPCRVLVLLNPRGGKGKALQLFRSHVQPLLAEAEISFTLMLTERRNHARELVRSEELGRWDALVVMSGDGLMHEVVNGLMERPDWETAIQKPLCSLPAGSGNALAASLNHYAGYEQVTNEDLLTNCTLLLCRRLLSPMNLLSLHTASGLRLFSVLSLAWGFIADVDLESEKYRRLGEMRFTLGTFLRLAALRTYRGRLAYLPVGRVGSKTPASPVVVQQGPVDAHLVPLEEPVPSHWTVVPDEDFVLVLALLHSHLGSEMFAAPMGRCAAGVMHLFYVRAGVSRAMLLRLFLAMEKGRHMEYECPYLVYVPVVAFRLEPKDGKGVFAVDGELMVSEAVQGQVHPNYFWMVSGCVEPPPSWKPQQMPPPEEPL

For the compound `O=C(NCC1CC1)c1ccc(-c2cccc(C(=O)NC3CC3)c2)cc1`, the inhibition in [1] was -3.07%; in [2], 0.02%; in test [3] it was 1.28%; in [4], 0.31%; in [5] it was -2.23%; in test [6], 4.96%. For the same compound, the inhibition is 0.42% in test [7]; 1.17% in [8]; 0.13% in [9]; 3.8% in test [10]; 1.66% in test [11]; 2.92% in test [12]. Further, the inhibition in [13] is 1.96%; in test [14] it was 1.96%; in test [15] it was 1.75%; in test [16], 1.92%; in [17], 3.35%; in test [18], 3.21%. In addition, the inhibition in test [19] came to 9.43%.
